Only some compounds are listed: those with a hit (about 7.4% of all), similar ones and a draw of the others.
NPC1 prom act – NPC1 promoter activation. Huh7 NPC1 promoter luciferase reporter, 24 h. Potency, µM (series often up to 9.22 µM), for the others: at the highest dose activation, usual class: activators. 2.4% of 320,000 active. AID 485313; also: % of control where 0% means no effect; nearly all actives have a fitted effect of over 60% in size
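Luciferase expression driven by the NPC1 promoter was measured in stably transfected Huh7 cells after a 24 h compound incubation, using a luciferase reagent and a luminescence read.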
SMN2 splice up – increases expression of the SMN2 splice variant; 2.8% of 210,000 active; HEK293 SMN2-luciferase splicing reporter, luminescence, 30-36 h; Potency, µM (titrated, usually from 46.1 µM), for inactives: top-dose activity change, positive = activation, most hits filed as activators; also: % of control where 0% means no effect; nearly all actives have a fitted effect of over 55% in size
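HEK293 cells carry an SMN2 minigene-luciferase reporter in which exon 7 inclusion puts luciferase in frame. Cells were seeded at 2000 cells/well, attached for 10-12 hours, then exposed to compounds for 30-36 hours at 37C before ONE-Glo luminescence.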
FLuc modulator – inhibits or activates purified firefly luciferase, miR-21 counter-screen. P08659. purified FLuc, Km substrates, luminescence inhibition. Potency, µM (series often up to 57.5 µM), without a hit: at the top dose activity change, negative = inhibition, most hits filed as inhibitors. 6.9% of 360,000 active. AID 588342;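 also: plate controls were vehicle for no effect and reference inhibitor for full effect; nearly all actives have a fitted effect of over 55% in size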
Target sequence (P08659 whole entry, looked up): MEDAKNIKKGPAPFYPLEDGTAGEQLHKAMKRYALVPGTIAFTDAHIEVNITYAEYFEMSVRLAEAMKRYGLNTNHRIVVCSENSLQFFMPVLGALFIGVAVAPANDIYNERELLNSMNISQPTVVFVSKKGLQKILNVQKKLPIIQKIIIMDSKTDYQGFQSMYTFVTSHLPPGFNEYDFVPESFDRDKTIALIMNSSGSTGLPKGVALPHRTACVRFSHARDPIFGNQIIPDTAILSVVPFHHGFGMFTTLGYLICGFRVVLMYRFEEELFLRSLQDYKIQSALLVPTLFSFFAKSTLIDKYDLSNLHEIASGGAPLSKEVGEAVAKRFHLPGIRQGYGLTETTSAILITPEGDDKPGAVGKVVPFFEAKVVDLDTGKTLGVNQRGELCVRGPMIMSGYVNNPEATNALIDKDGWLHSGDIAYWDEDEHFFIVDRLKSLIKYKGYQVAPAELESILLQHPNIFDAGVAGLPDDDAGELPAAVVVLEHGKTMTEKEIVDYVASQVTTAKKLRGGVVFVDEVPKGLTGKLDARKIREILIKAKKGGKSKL
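Purified P. pyralis luciferase, 10 nM final, with Km-level 10 uM D-luciferin and 10 uM ATP in 50 mM Tris acetate pH 7.5, 10 mM Mg acetate, 0.01% Tween-20, 0.05% BSA; 6-point qHTS titration about 60 µM downward; luminescence read.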
Rab9 promoter act – activators of Rab9 promoter. Huh7 Rab9 promoter-luciferase reporter, luminescence, 24 h. Potency, µM (titrated, usually from 9.22 µM), for inactives: at the highest dose activation, negative = inhibition, actives largely listed as activators. 2.8% of 320,000 active. AID 485297; also: % of control where 0% means no effect; nearly all actives have a fitted effect of over 60% in size
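Stable Rab9-luc Huh7, 1500 cells/well, 2 h settle; cmpd in DMSO, 24 h, 37 °C/5% CO2; luciferase reagent 10 min RT; luminescence.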
ELG1 genotox – inducers of genotoxicity in HEK293T ELG1-luciferase cells; HEK293T ELG1-luciferase reporter, luminescence, 16 h; Potency, µM (highest dose often 46 µM), inactives show top-dose activity change, positive = activation, hits mostly activators; 1.3% of 330,000 active; AID 504466; also: % of control where 0% means no effect; nearly all actives have a fitted effect of over 60% in size
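Cells (2,000/well) expressing the ELG1-luciferase fusion are dosed by pin tool and kept 16 hr at 37 °C, 5% CO2. Signal comes from ONE-Glo luciferase reagent after 30 min at room temperature.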
* marks the source's active call; other numbers are inactive results; ? = inconclusive; . = no result shown; [ ] = remark or other dose. Calls follow the shape of the dose curve; as a rule, active = well fitted curve in the direction sought with a large enough effect; inconclusive = small, poorly fitted or top-dose-only effect, or another doubt; inactive = no such curve, though single readings can be large; an effect the other way counts as inactive or inconclusive. Potency is read from the fitted curve at half-maximal effect.

SMILES	NPC1 prom act	SMN2 splice up	FLuc modulator	Rab9 promoter act	ELG1 genotox
Cn1c(=NC(=O)c2ccccc2[N+](=O)[O-])sc2cccc(F)c21	0.56µM*	.	0.6µM*	0.5µM*	?
Cc1nc(NC(=O)/C=C/c2ccco2)sc1C	-4%	11µM*	?	-6%	?
Cc1ccc(CN/C=C/C(=O)c2ccc(Br)cc2)cc1	20%	17%	17µM*	20%	5%
COc1cc(/C=C2\CCOC2=O)cc(OC)c1OC	0%	.	2%	-5%	?
COc1ccccc1N(C)S(=O)(=O)c1ccc(C(=O)NNC(=O)c2ccccc2O)cc1	-5%	.	-1%	-26%	1%
Cc1cccc(NC(=O)CN2C(=O)CSc3ccc(S(=O)(=O)N4CCCC4)cc32)c1C	.	.	6%	.	.
O=C1CC(N2CCN(S(=O)(=O)c3ccc([N+](=O)[O-])cc3)CC2)C(=O)N1c1ccccc1F (stereo unspecified)	0%	.	2%	0%	-2%
COc1ccc(-c2coc3cc(O)c(OC)cc3c2=O)cc1	26%	.	?	?	?
O=C(Nc1ccc2c(c1)OCCO2)c1ccc(NC(=O)C2CCCO2)cc1 (stereo unspecified)	14%	-5%	12µM*	22%	5%
COc1cc(NC(=O)CN2C(=O)C(c3ccc(C)cc3)=NC23CCCCCC3)cc(OC)c1	.	7%	6%	.	.
O=C(CN1CCN(S(=O)(=O)c2ccc(F)cc2)CC1)Nc1ccc(Cl)cn1	-2%	.	-1%	-1%	-3%
CCOC(=O)C1CCN(S(=O)(=O)C(F)(F)c2nc3ccccc3s2)CC1	12%	-5%	27µM*	25%	1%
Cc1ccc(-c2nnn(CC(=O)N(CC(=O)NCCC(C)C)c3ccc(F)cc3)n2)cc1	.	-9%	3%	.	.
COc1ccc(C(=O)Cc2cc3cccc(OC)c3oc2=O)cc1	28%	.	?	-5%[1.84 µM]	13%
C=CCc1ccc(OCCOCCN(C)C)c(OC)c1	-2%	4%	1%	1%	-4%
COC(=O)c1sc(-c2ccc(C(C)(C)C)cc2)cc1NC(=O)CCC(=O)O	24%	.	1.5µM*	27%	?
Cc1c(NC(=O)c2cccs2)cccc1NC(=O)c1cccs1	5%	.	-6%	-3%	1%
O=C(c1ccccc1)c1ccc2nc(-c3ccco3)c(-c3ccco3)nc2c1	24%	7%	5.4µM*	?	12%
c1ccc(-n2ncc3c(NCc4cccs4)ncnc32)cc1	3.5µM*	11µM*	12µM*	2µM*	10µM*
CC12CCC(=O)N1C(C(=O)Nc1cc(C(F)(F)F)ccc1N1CCCCC1)CS2 (stereo unspecified)	-2%	.	-1%	1%	-9%
CCc1cc(/C(Cc2ccc3ccccc3n2)=N\O)c(O)cc1O	-3%	-14%	2%	1%	1%
N=C1/C(=C\c2ccc(Br)o2)C(=O)N=C2SC(CC(=O)N3CCCCC3)=NN12	-6%	.	-16%	4%	-2%
Cc1nn(-c2ccc(C(=O)O)cc2)c(N)c1-c1ccccc1	?	11µM*	3µM*	?	?
COc1ccc(/C=N/n2cnnc2SCc2ccc(OC)cc2)cc1	4%	-5%	13µM*	-2%	1%
COc1cc(/C=N/NC(=O)c2ccc(F)cc2)ccc1OC(=O)c1ccco1	6%	5%	?	-3%	6%
SMILES	NPC1 prom act	SMN2 splice up	FLuc modulator	Rab9 promoter act	ELG1 genotox
CO/N=C\CC(=O)Nc1ccc(Oc2ccccc2)cc1	-32%	7%	-11%	-10%	16%
CCOc1ccc(C(=O)Nc2ccc3c(c2)OCCO3)cc1OC	?	13µM*	2.7µM*	?	18µM*
CC(=O)Oc1cccc(/C=C2\Sc3ccccc3C2=O)c1	0%	.	1.7µM*	-3%	-2%
COc1ccc(/C=C2\CCn3c2nc2ccccc2c3=O)cc1OC	3.5µM*	.	8.5µM*	2.5µM*	?
COc1cccc(CNC(=O)c2cccc(Br)c2)c1	9%	-4%	-11%	0%	0%
Cc1c(C(=O)NC(=S)NCC(C)C)oc2ccccc12	2.8µM*	13µM*	3µM*	?	?
COc1ccc(-c2cccc(C(=O)NCC(=O)O)c2)cc1	15%	?	13µM*	25%	?
Cc1cccc(OCC(=O)O/N=C(\N)c2ccccn2)c1C	?	?	9.5µM*	?	?
O=c1[nH]c(SCc2cccc([N+](=O)[O-])c2)nc2nc[nH]c12	.	0%[9.22 µM]	.	.	.
CC(=O)Oc1ccc2c(=O)oc(-c3ccccc3C)nc2c1	-2%	.	19µM*	0%	0%
c1ccc(C2=Nn3c(nnc3-c3n[nH]c4c3CCC4)SC2)cc1	-7%	?	-1%	3%	23µM*
COc1ccc(Nc2cc(C(=O)NCc3ccccn3)c3ccccc3n2)c(OC)c1	6%	1%	11µM*	?	-6%
O=C(c1cc2c(ccc3ccccc32)o1)N1CCN(c2ncc(C(F)(F)F)cc2Cl)CC1	-1%	3%	2%	-7%	-1%
Cc1cc(/C=N/NC(=O)c2ccc(CN3CCOCC3)cc2)c(C)n1-c1ccccc1	1%	-51%	6.7µM*	-1%	?
CCCCn1c(N)c(N(Cc2ccccc2OC)C(=O)CN2C(=O)NC3(CCCC3)C2=O)c(=O)[nH]c1=O	-2%	.	3%	-5%	2%
O=C(NCCC1=CCCCC1)c1ccc2c(c1)N(Cc1cccc(Cl)c1)C(=O)c1ccccc1S2(=O)=O	.	.	1%	.	.
O=c1c(Cl)c(NCc2ccccc2Cl)cnn1C12CC3CC(CC(C3)C1)C2	-4%	-51%	12µM*	-4%	1%
COc1ccccc1NC(=O)/C=C/c1ccc2c(c1)OCO2	28%	11µM*	6.7µM*	?	13%
CCc1nc2oc3ccc(C)cc3c(=O)c2cc1C(=O)OC	3.5µM*	.	3µM*	3.5µM*	?
N#C/C(=C/c1ccc(O)c(O)c1)c1nc2ccccc2[nH]1	0%	.	6.7µM*	-5%	18%
COc1ccc(-c2nc(N=Nc3ccc(O)cc3)n[nH]2)cc1	-6%	-9%	9.5µM*	4%	6%
Nc1c(C(=O)NCc2ccc3c(c2)OCO3)nnn1Cc1ccc(Br)cc1	-1%	.	2%	6%	3%
C=CCOc1cccc(C2/C(=C(\O)c3ccc4c(c3)OCCO4)C(=O)C(=O)N2CCN2CCOCC2)c1 (stereo unspecified)	3%	.	0%	-3%	1%
COc1ccccc1OCc1csc(N)n1	-1%	14%	4%	16%	-2%
CCOC(=O)CNc1c(-c2ccc(OC)cc2)nc2ccc(Cl)cn12	4%	?	8.5µM*	0%	?
O=C(Nc1sc2c(c1C(=O)O)CCC2)c1ccc(F)cc1	18%	-10%	17µM*	29%	1%
COC(=O)c1ccc(NC(=S)Nc2ccc(O)cc2)cc1	-1%	-9%	-5%	-4%	1%
Cc1ccc(-n2c(=O)c3sc4ccccc4c3n(CC(=O)NC3CCCC3)c2=O)cc1C	.	3%	4%	.	.
